Screening results as filed in PubChem BioAssay.
ERK EGF inh: EGF-driven ERK pathway inhibition. HEK293-V1b, EGF-stimulated phospho-ERK AlphaScreen. 130,000 compounds, 0.41% hits. AID 1454. Potency, µM (highest dose often 11.5 µM), for inactives: at the highest dose activity change, negative = inhibition, hits mostly inhibitors;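 note: plate controls were stimulated vehicle wells for no effect and unstimulated vehicle basal for full effect; nearly all actives have a fitted effect of over 55% in size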
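Readout: AlphaScreen signal for phosphorylated ERK in lysed HEK293 cells stably expressing V1b. Stimulus 25 nM EGF, 5 min, following 30 min compound exposure. Data scaled to DMSO basal and full EGF activation.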
NPSR antagonist: neuropeptide S receptor (human) antagonism, cAMP | Q6W5P4 | CHO-NPSR cells, cAMP TR-FRET, antagonist mode | Potency, µM (highest dose often 38.3 µM), for inactives: at the highest dose activity change, negative = inhibition, most hits filed as inhibitors | 220,000 compounds, 1% hits | AID 1461; note: nearly all actives have a fitted effect of over 50% in size
Target sequence (Q6W5P4 whole entry, looked up): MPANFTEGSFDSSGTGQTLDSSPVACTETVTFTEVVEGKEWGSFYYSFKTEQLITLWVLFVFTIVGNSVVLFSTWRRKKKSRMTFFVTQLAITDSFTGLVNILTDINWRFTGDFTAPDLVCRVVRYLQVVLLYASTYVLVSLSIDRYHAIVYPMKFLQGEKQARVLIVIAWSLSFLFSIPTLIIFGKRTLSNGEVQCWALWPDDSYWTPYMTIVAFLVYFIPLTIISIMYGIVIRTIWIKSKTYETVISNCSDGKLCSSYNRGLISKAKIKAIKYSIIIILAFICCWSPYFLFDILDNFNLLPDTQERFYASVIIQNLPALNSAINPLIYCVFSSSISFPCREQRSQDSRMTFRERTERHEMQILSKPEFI
The depositor's hits bear a star; u = inconclusive; x = not tested or not shown; [ ] = another dose, or the depositor's remark. Only a selection was taken, and hits are over-represented in it overall. Calls come from the whole dose curve; as a rule, active = well fitted curve in the direction sought with a large enough effect; inconclusive = small, poorly fitted or top-dose-only effect, or another doubt; inactive = no such curve, though single readings can be large; an effect the other way counts as inactive or inconclusive. Unless noted, % is set by controls: 0 for no effect and ±100 for the full control effect; potency is the fitted concentration of half-maximal effect.

SMILES | ERK EGF inh | NPSR antagonist
Oc1ccc(C=Nc2ccc(N3CCOCC3)cc2)c(O)c1 | x | -18%[46.1 µM]
COC(=O)c1sc2cc(=O)n(-c3cccc(C(F)(F)F)c3)nc2c1O | 0% | 10µM*
CC(=O)c1ccc(NC(=O)C(C)N2CCN(C/C=C/c3ccccc3)CC2)cc1 (stereo not drawn) | -4% | -14%
CC1(C)CC(=O)C2=C(C1)OC1=C(C(=O)CC(C)(C)C1)C2c1ccc(O)cc1O | x | 13µM*
COc1cccc(CNc2ncnc3cc(OC)c(OC)cc23)c1 | x | -14%[46.1 µM]
Cc1cccc(NC(=O)c2sc3nc(N)c(C#N)cc3c2N)c1 | -2% | -35%
O=C(O)/C=C\C(=O)Nc1ccccc1C#Cc1ccccc1 | x | -2%[46.1 µM]
O=[N+]([O-])c1cnc(Sc2ccncn2)s1 | 14µM* | u
COc1ccc(CN(C(=O)CSc2nnc(-c3ccccc3C)o2)c2ccc(F)cc2)cc1 | 4% | -26%[46.1 µM]
COc1ccc(N2C3=C(CC4=C2CC(C)(C)CC4=O)C(=O)CC(C)(C)C3)cc1 | x | 2µM*
COc1c(Cl)cnn(-c2ccc(C)cc2)c1=O | x | -19%[46.1 µM]
COc1ccc(C(=O)N/C(=C/c2cccs2)c2nc3ccccc3[nH]2)cc1OC | 2% | 7%
CCOc1cccc(/C=N/Nc2nc(N3CCCC3)nc(N3CCCC3)n2)c1O | -18%[57.5 µM] | -5%
COc1cc2ncnc(NCCc3ccccc3)c2cc1OC | 3.5µM* | -9%
Cc1cc(C)nc(NS(=O)(=O)c2ccc(NC(=O)CSc3nc(-c4ccccc4)c(C#N)c(=O)[nH]3)cc2)n1 | 5% | 4µM*
CCCCCCCC/C=C\CCCCCCCC(=O)OC[C@@H](O)COP(=O)(O)O | -8% | x
CCOC(=O)Oc1c(OC)cc(C(=O)O[C@H]2C[C@H]3CN4CCc5c([nH]c6cc(OC)ccc56)[C@@H]4C[C@H]3[C@@H](C(=O)OC)[C@@H]2OC)cc1OC | 11%[25.7 µM] | x
O=C(Nc1ccc([N+](=O)[O-])cc1Cl)c1cc(Cl)ccc1O | -10% | -14%[46.1 µM]
CON/C=N/C(=S)Nc1ncc(C(F)(F)F)cc1Cl | 40% | -34%
CCCCN1C(=O)c2ccc(C(=O)Nc3cccc(C)c3C)cc2C1=O | x | -18%[46.1 µM]
Cc1cccc(NC(=O)CSc2nnc(-c3n[nH]c4ccccc34)o2)c1 | 3% | -5%
CCc1ccc(NC(=O)C2(C)Cc3ccccc3C(=O)O2)cc1 (stereo not drawn) | 22µM* | 16%
Cc1cc(C)c(O)c(-c2cc(C(=O)Nc3ccc(S(=O)(=O)N4CCOCC4)cc3)[nH]n2)c1 | x | 13µM*
Cc1ccc(S(=O)(=O)N[C@@H](Cc2ccccc2)C(=O)CCl)cc1 | 16% | 20µM*
C[C@H](Nc1ncnc2sc3c(c12)CCC3)C(=O)O | x | -6%[46.1 µM]
SMILES | ERK EGF inh | NPSR antagonist
Cc1nn(Cc2c(F)c(F)c(F)c(F)c2F)c(C)c1NC(=O)c1cccc(COc2ccc(Cl)cc2)c1 | x | -29%[46.1 µM]
COc1ccc(N2CCC(CNC(=S)Nc3c(C)cc(C)cc3C)C2)cc1 (stereo not drawn) | 8.9µM* | -44%
C=CCc1ccccc1OCC(O)CNC(C)C (stereo not drawn) | 17% | 17%
O=C1C(Cl)=C(N2CCN(c3ccccc3[N+](=O)[O-])CC2)C(=O)c2ccccc21 | 25µM* | 10µM*
CN(Cc1ccccc1)C(=O)c1nc2ccccn2c1CN1CCC(N2CCOCC2)CC1 | 4%[57.5 µM] | 16%
CC(=O)CCC(=O)OCC(=O)c1ccc(C(F)(F)F)cc1 | 2%[57.5 µM] | -9%
CC(=O)N1CC(=O)N=C1SCC(=O)Nc1nc(-c2ccccc2)c(-c2ccccc2)s1 | 2% | 10µM*
COCCCN1CCN(C2Cc3ccccc3Sc3ccc(Cl)cc32)CC1 (stereo not drawn) | u | -18%
CCOC(=O)c1sc2nc3c(SCCC(=O)O)cc(C(=O)c4cc(OC)ccc4O)cn3c(=O)c2c1C | u | 10µM*
CC(=O)Nc1ccc(NC2=C/C(=N/S(=O)(=O)c3cccs3)c3ccccc3C2=O)cc1 | u | 7.9µM*
Cc1ccc(NC2=C(N3CCCCC3)C(=O)c3ccccc3C2=O)cc1 | x | -22%[46.1 µM]
COC(CN(C(=O)CCl)C(C(=O)NC1CCCCC1)c1ccc(C)cc1)OC (stereo not drawn) | -7% | 2%
CN1/C(=C\C=O)C(C)(C)c2ccccc21 | 3% | 9%
Cc1nc(N2CCc3ccccc3C2)[nH]c(=O)c1Cc1ccccc1 | 18% | -13%
NC(=O)c1cc(N=Nc2c(N)[nH]n(-c3c(Cl)cc(Cl)cc3Cl)c2=O)ccc1Cl | -2% | -24%
CCOC(=O)/C(C#N)=C\c1ccc(CC)s1 | x | -14%[46.1 µM]
CC1=NN(c2ccccc2)C(=O)C1N=Nc1ccc(N)cc1 (stereo not drawn) | x | -19%[46.1 µM]
O=C(Nc1ccc(Oc2c(F)c(F)c(F)c(F)c2F)cc1)OC1CCN2Cc3ccccc3N=C12 (stereo not drawn) | -3%[57.5 µM] | 2µM*
